# Compounds with a hit are over-represented: about 4.7% of the library has one in this group of screens.
# D1 antagonist: Antagonist of Human D 1 Dopamine Receptor: qHTS; hit rate 3.2% among 360,000; D(1A) dopamine receptor (Homo sapiens), P21728; HEK293 TREx D1 cells, calcium flux, dopamine EC80; hits give low values; activity change, negative = inhibition, % at 10 µM; AID 504652, 2011; in the data active = activity change below about -30%; note: % is set by controls: 0 for no effect and ±100 for the full control effect
#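 Kinetic fluorescence of a calcium dye serves as the read-out. D1-expressing Hek293 Trex cells, induced overnight at 30 C, are exposed to compound for 180 s before an EC80 dopamine addition, then read 180 s further.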
# TRHR enhancer: qHTS for Small Molecule Agonists and Allosteric Enhancers of Human TRH Receptor: Primary Screen for Enhancers. Thyrotropin-releasing hormone receptor (Homo sapiens), P34981. TRHR cells, fluo-8 calcium fluorescence, EC20 TRH enhancement. enhancement, % at 2 µM. hit rate 0.66% among 360,000. AID 493056, 2011; in the data active = enhancement above about 30%; note: 0% is about no effect
# Target sequence (P34981 whole entry, looked up): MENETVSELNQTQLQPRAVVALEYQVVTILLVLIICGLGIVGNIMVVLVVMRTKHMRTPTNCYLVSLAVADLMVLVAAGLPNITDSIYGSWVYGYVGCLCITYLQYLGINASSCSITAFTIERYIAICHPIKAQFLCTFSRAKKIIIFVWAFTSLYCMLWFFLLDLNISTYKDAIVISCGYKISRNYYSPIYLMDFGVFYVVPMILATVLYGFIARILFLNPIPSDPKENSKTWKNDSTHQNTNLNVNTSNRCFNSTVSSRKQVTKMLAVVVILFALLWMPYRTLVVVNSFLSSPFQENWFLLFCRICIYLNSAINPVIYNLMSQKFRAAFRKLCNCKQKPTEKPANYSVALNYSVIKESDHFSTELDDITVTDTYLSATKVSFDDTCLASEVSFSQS
#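 Enhancer read-out: after compound pinning and an initial kinetic agonist-mode read, an EC20 of TRH (10 nM final) was injected and fluo-8 calcium signal (Ex 480/Em 530) followed at 1 s/cycle for 100 cycles in TRHR-expressing cells.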
# TRHR ag: qHTS for Small Molecule Agonists and Allosteric Enhancers of Human TRH Receptor: Primary Screen for Agonists; TRHR cells, calcium flux fluo-8, FDSS agonist mode; activation, % at 2 µM; hit rate 0.18% among 360,000; AID 493084, 2011; note: 0% is about no effect
#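 Agonist-mode FDSS calcium read (Ex 480/Em 530, 1 s cycles) in 1536-well TRHR cells with fluo-8 dye, after 10-cycle baseline and 23 nL compound addition; TRH at EC20 (10 nM final) added afterwards for the enhancer phase.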
# D1 agonist: Allosteric Agonists of the Human D1 Dopamine Receptor: qHTS; D(1A) dopamine receptor (Homo sapiens), P21728; HEK293 T-REx D1 cells, calcium flux, agonist mode; activation, % at 2 µM; hit rate 1% among 360,000; note: 0% is about no effect
#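 Tetracycline-induced HEK293 TREx D1 cells, force-coupled to calcium signalling, were dye-loaded with a no-wash calcium kit. Compound was pin-added after a 10 s baseline. Fluorescence was read kinetically at 1 cycle/s for 180 s, with calcium rises flagged as agonism.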
# D1 PAM: Potentiators of Human D1 Dopamine Receptor: qHTS; D(1A) dopamine receptor (Homo sapiens), P21728; potentiation, % at 10 µM; HEK293 TREx D1 cells, calcium flux, dopamine EC20 potentiation; hit rate 0.036% among 360,000; in the data active = potentiation above about 30%; note: 0% is about no effect
# An asterisk follows results filed as active; x = no result given. Cut-off read from the data, not from the text of the source, unless noted: active = activation above about 30%; inactive = the rest.
SMILES,D1 antagonist,TRHR enhancer,TRHR ag,D1 agonist,D1 PAM
CC(C)CC(=O)N1CCN(C(=O)c2ccc(-c3ccccc3)cc2)CC1,-11.0,31.0*,0.2,1.4,9.7
CC1(Cc2cn(CCC#N)c3ccccc23)OCCO1,4.7,0.9,-0.2,2.8,7.2
Cc1ccc2occ(CC(=O)Nc3ccc(Cl)c(C(F)(F)F)c3)c2c1,-31.5*,-4.4,1.9,16.2,-3.4
O=C(Nc1ccccc1)c1cccc(S(=O)(=O)Nc2cccc(F)c2)c1,-40.1*,-7.2,0.4,16.0,-0.7
CCCCN(C)C(=O)c1ccc2c(=O)n3nc(Nc4cc(C)ccc4C)sc3nc2c1,-67.9*,14.6,-0.7,3.2,-3.5
O=C(CSc1nnc2ccc(-c3ccc(F)cc3)nn12)N1CCCC1,-32.1*,2.5,-0.7,1.9,-4.3
O=C(Nc1ccccc1)c1cc(S(=O)(=O)NCc2ccncc2)ccc1Cl,-32.0*,-1.8,0.0,4.3,-5.4
C/C(=N\OC(=O)c1c(-c2ccccc2Cl)noc1C)c1nccs1,-4.8,14.2,-0.5,0.6,-3.1
O=[S+]([O-])(/C=C/c1nc(Nc2cc(F)cc(F)c2)c2ncn(CC(F)F)c2n1)c1ccccc1,3.7,-0.5,0.3,0.4,3.4
COc1ccc(N(Cc2cccs2)C(=O)c2ccc(OCC(C)C)cc2)cc1,2.7,19.1,-0.3,34.1*,2.8
Brc1cccc(-c2nnn3c2nc(NCc2ccc4c(c2)OCO4)c2ccccc23)c1,-1.9,-3.0,0.9,2.2,-1.2
O=C(Cc1ccccc1)Nc1sc2c(c1C(=O)Nc1ccccc1Cl)CCCCC2,16.7,33.3*,0.4,-0.7,1.0
COc1ccc(S(=O)(=O)N2CCN(C(=O)Nc3ccccc3OC)CC2)cc1,-37.4*,-4.1,-0.1,3.1,9.3
CN(C)c1nc(N)ncc1-c1ccc(Oc2ccccc2)cc1,6.6,-7.2,0.2,3.5,-1.8
CC(C)c1ccc(NC(=O)c2ccc(=O)n(Cc3ccccc3)c2)cc1,x,2.7,-0.1,5.1,2.5
COc1cccc(COC(=O)C2CCN(S(=O)(=O)c3ccc(C)cc3)CC2)c1OC,-37.9*,-8.1,0.5,10.5,0.7
Cc1cc(C)cc(NC(=O)Cn2cc3c(n2)CCCCC3)c1,-1.2,1.0,-0.6,51.1*,-0.2
CCC(C)NCCOCCOc1ccc(Cl)c2ccccc12 (configuration not stated),-45.2*,-1.1,4.9,57.5*,-0.3
CN(C)c1ccc(NC(=O)CCN2C(=O)c3cccc([N+](=O)[O-])c3C2=O)cc1,7.5,-0.4,-0.6,1.9,3.5
Cc1cc(OCC(O)CN(CCO)CCO)ccc1Cl (configuration not stated),10.5,-4.1,0.0,0.8,6.9
CCC(C)NCCOCCOc1ccc(Cl)c(C)c1C (configuration not stated),-4.5,7.5,1.8,33.9*,-3.4
Cc1oc2c(c(C)cc3oc(=O)c(CC(=O)NCCc4ccccc4)c(C)c32)c1C,-6.5,2.5,0.2,-0.2,1.5
Cc1nc(=O)c(-c2ccccc2)c(C)n1CCCCCC(=O)O,-7.1,-2.2,0.7,2.8,0.3
O=C(Nc1ccc([N+](=O)[O-])cc1)c1ccccc1F,-17.4,-2.6,-1.5,2.4,-8.6
COc1cccc(-c2nn(C)c3sc(C(=O)NCCc4cccc(C)c4)cc23)c1,-10.7,3.1,5.5,45.6*,15.2
SMILES,D1 antagonist,TRHR enhancer,TRHR ag,D1 agonist,D1 PAM
CCOC(=O)N1N=C(c2ccc(OC)cc2)CC1(O)C(F)(F)F (configuration not stated),1.3,32.3*,-0.2,1.5,-6.8
CCOC(=O)c1c(NC(=S)NCc2ccccc2)sc2c1CCN(C(=O)OCC)C2,-40.2*,-14.3,1.4,3.1,-1.8
COc1ccc(CCNc2ncnc3onc(C)c23)c(OC)c1,-45.4*,-1.5,-0.7,23.7,-7.0
CC(C)N1CCc2c(sc(NC(=O)c3ccc(C(=O)c4ccccc4)cc3)c2C(N)=O)C1,8.1,0.8,8.1,14.4,-6.3
COc1ccc(C2Nc3ccc4ccccc4c3-c3c2c(=O)oc2ccccc32)cc1 (configuration not stated),-3.0,-1.6,-0.4,4.1,0.1
COc1ccc(NC(=O)Nc2cc(C(=O)NCc3ccc(C)cc3)ccc2N2CCCC2)cc1,-18.9,3.9,-0.8,-0.8,-0.7
CCCC(C(=O)Nc1ccncc1)c1ccccc1 (configuration not stated),-39.8*,-10.6,0.8,9.5,-6.3
CCNC(=O)/C(=C\c1ccc2c(c1)OCO2)NC(=O)c1ccc(Br)cc1,10.7,0.6,0.0,1.0,-4.3
CCN(c1ccccc1)S(=O)(=O)c1ccc(Cl)c(NC(=O)COC(=O)c2ccc(O)cc2)c1,-3.9,-0.5,0.3,7.9,-4.0
O=C1C(Cl)=C(N2CCOCC2)C(=O)N1c1cccc(C(F)(F)F)c1,-33.6*,1.0,-0.2,3.5,-6.1
O=C(CCC(=O)OCC(=O)c1ccc(Cl)cc1)Nc1ccc(Oc2ccccc2)cc1,-4.2,5.5,-1.1,7.5,-2.8
O=C(Cn1cnc2nc3c(cc2c1=O)CCCC3)N1CCN(c2ccccc2)CC1,0.8,31.8*,0.4,1.1,-0.8
Cc1ccc(Cl)cc1N1CCN(C(=O)c2cnn(-c3ccc(Cl)cc3)c2C2CCNCC2)CC1,-2.1,12.3,1.0,38.5*,-2.4
CC(NC(=O)C1CCC(CNS(=O)(=O)c2ccccc2)CC1)c1ccccc1 (configuration not stated),-40.6*,6.2,1.2,11.1,-7.5
O=P(c1ccccc1)(c1ccccc1)c1nc(-c2ccccc2)oc1N1CCOCC1,10.5,2.3,0.1,0.5,-11.3
C/C(=N\O)c1ccc(Cl)c(Cl)c1,-49.1*,0.7,0.1,1.4,-7.6
O=[N+]([O-])c1cc(S(=O)(=O)NC2=NCCCCC2)ccc1NCC1CCCCC1,-33.5*,-3.5,-0.7,6.0,0.1
O=c1c2ccccc2[nH]c(=S)n1CCCN1CCN(c2ccccc2F)CC1,-74.7*,6.7,0.3,3.7,-32.2
CCCCn1c(=O)[nH]c2nc3cc(N)ccc3nc2c1=O,12.7,9.3,108.1*,207.4*,-4.7
COc1ccc(N2CCN(C(C)C(=O)N3CCCC3)CC2)cc1 (configuration not stated),0.0,-11.4,0.3,-0.2,-2.0

# Source: PubChem BioAssay
